# Source: PubChem BioAssay (NCATS)
# Records with an inconclusive call do not appear. Where a call stands in place of a potency, no number is given. The source made the active and inactive calls. Unless noted, calls follow the shape of the dose curve; as a rule, active = well fitted curve in the direction sought with a large enough effect; inconclusive = small, poorly fitted or top-dose-only effect, or another doubt; inactive = no such curve, though single readings can be large; an effect the other way counts as inactive or inconclusive. Where a SMILES comes first, the peptide text is derived from it. [ ]: non-standard residue; d: D form. ξ: configuration not given here. ξPhe(βξ-Me) = CC(c1ccccc1)C(N)C(=O)O; GABA = NCCCC(=O)O
# Columns and labels:
# [1] = Primary qHTS for inhibitors of nuclear receptor binding SET domain protein 2 (NSD2) in an isogenic RCH-ACV NSD2 p.E1099K mutant (9B) (AID 1645876); also: nearly all actives have a fitted effect of over 70% in size
# [2] = Primary qHTS for inhibitors of nuclear receptor binding SET domain protein 2 (NSD2) in an RCH-ACV wild type WT cells (2C) (AID 1645877); also: nearly all actives have a fitted effect of over 70% in size
# [3] = target: Catechol O-methyltransferase (Homo sapiens) (UniProt P21964); assay: Confirmatory Screen for Target Class Profiling of Small Molecule Inhibitors of Methyltransferases (AID 1745852; calls by dose curve); settings: MTase-Glo luminescence, SAH detection, recombinant enzyme; measured here: COMT max response; stronger effect = lower value
# Catechol O-methyltransferase (Homo sapiens), sequence (P21964 whole entry, looked up): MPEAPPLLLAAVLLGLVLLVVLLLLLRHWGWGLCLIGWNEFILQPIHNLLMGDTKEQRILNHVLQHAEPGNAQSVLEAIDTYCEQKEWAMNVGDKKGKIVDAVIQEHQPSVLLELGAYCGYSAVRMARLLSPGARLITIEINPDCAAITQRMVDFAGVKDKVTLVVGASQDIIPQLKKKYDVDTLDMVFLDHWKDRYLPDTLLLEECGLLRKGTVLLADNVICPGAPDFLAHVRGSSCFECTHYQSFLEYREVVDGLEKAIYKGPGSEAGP
# [4] = target: Guanidinoacetate N-methyltransferase (Homo sapiens) (UniProt Q14353); assay: as above; settings: activity change, negative = inhibition: at 57.3 µM (top of the series) unless noted
# [5] = target: Nicotinamide N-methyltransferase (Homo sapiens) (UniProt P40261); assay: as above; settings: MTase-Glo luminescence, SAH detection, recombinant enzyme; measured here: NNMT max response; stronger effect = lower value
# Nicotinamide N-methyltransferase (Homo sapiens), sequence (P40261 whole entry, looked up): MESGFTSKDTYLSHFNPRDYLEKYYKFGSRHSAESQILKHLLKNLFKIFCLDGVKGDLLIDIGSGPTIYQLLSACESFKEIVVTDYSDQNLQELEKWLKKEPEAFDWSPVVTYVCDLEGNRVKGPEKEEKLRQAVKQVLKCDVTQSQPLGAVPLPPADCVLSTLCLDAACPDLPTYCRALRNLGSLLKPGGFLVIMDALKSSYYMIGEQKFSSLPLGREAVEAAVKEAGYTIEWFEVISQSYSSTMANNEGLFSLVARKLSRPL
# [6] = target: Phenylethanolamine N-methyltransferase (Homo sapiens) (UniProt P11086); assay: as above; settings: MTase-Glo luminescence, SAH detection, recombinant enzyme; measured here: PNMT max response; stronger effect = lower value
# Phenylethanolamine N-methyltransferase (Homo sapiens), sequence (P11086 whole entry, looked up): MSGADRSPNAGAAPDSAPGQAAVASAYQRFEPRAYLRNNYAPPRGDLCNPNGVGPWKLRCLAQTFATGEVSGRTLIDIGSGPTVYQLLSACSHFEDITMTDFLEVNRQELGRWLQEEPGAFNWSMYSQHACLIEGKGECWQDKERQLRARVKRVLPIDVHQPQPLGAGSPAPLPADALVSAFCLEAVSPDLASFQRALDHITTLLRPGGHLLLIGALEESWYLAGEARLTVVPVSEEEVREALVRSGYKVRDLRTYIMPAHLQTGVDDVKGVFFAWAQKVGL
smiles,measurement,setting,value
CC1OC(OC2C(C)OC(OC3C(OC(=O)/C=C/c4ccc(O)cc4)C(CO)OC(OC4(COC(=O)/C=C/c5ccc(O)cc5)OC(CO)C(O)C4O)C3OC3OCC(O)(CO)C3O)C(O)C2O)C(O)C(O)C1O (stereo not given),"activity change, negative = viability loss",[1],-6.92% [at 9.23 µM] (inactive)
same,"activity change, negative = cell killing",[2],-11.9% [at 9.23 µM] (inactive)
COc1cc(C(C)=O)ccc1O[C@@H]1O[C@H](CO[C@@H]2O[C@@H](C)[C@H](O)[C@@H](O)[C@H]2O)[C@@H](O)[C@H](O)[C@H]1O,Potency,[1],inactive
same,Potency,[2],inactive
O=C(OCc1cccc(O)c1O[C@@H]1O[C@H](CO)[C@@H](O)[C@H](O)[C@H]1O)C1(O)C(=O)C2C=CC1C1C=CC(=O)C(O)(C(=O)OCc3cccc(O)c3O[C@@H]3O[C@H](CO)[C@@H](O)[C@H](O)[C@H]3O)C21 (stereo not given in full),"activity change, negative = viability loss",[1],-9.51% [at 9.23 µM] (inactive)
same,"activity change, negative = cell killing",[2],-22.5% [at 9.23 µM] (inactive)
C=C1CC[C@H]2[C@@](C)(CCC(O)[C@@]2(C)CO)[C@@H]1C/C=C(/C(=O)O)C(O)CO (stereo not given in full),Potency,[1],inactive
same,Potency,[2],inactive
O=C(O)CCc1cc2ccoc2cc1O[C@@H]1O[C@H](CO[C@@H]2OC[C@](O)(CO)[C@H]2O)[C@@H](O)[C@H](O)[C@H]1O,Potency,[1],inactive
same,Potency,[2],inactive
C=C1CC2C3(C)C(O)CC(=O)C(C)(C)C3C(OC(C)=O)C(OC(C)=O)C2(C)C2C(=O)OC(C)(C(=O)OC)C(=O)C12C (stereo not given),Potency,[1],inactive
same,Potency,[2],inactive
C=C1C[C@@]23CC[C@@H]4[C@](C)(C(=O)O)CCC[C@@]4(C)C2=CC[C@H]1C3,Potency,[1],inactive
same,Potency,[2],inactive
C=C[C@H]1[C@H](O[C@@H]2O[C@H](CO)[C@@H](O)[C@H](O)[C@H]2O)OC=C2C(=O)OCC[C@]21O,Potency,[1],inactive
same,Potency,[2],inactive
COC1CC(OC2CCC3(C)C(=CCC4C3CCC3(C)C(C(C)O)CCC43O)C2)OC(C)C1OC1OC(C)C(OC2OC(COC3OC(COC4OC(CO)C(O)C(O)C4O)C(O)C(O)C3O)C(O)C(O)C2O)C(OC)C1O (stereo not given),outcome,[1],inactive [at 9.23 µM]
same,outcome,[2],inactive [at 9.23 µM]
CC(O)C(O)/C=C/C=C/C(=O)O[C@@H]1C=C2COC(=O)[C@]2(O)[C@@]2(C)CCCC(C)(C)C12 (stereo not given in full),Potency,[1],inactive
same,Potency,[2],inactive
COc1cc(C2c3cc(O)c(OC)cc3CC(CO)C2CO)ccc1O (stereo not given),Potency,[1],inactive
same,Potency,[2],inactive
C/C(=C/CO)CC[C@@H]1[C@@]2(C)CCC[C@](C)(C(=O)O)C2CC[C@@]1(C)O (stereo not given in full),Potency,[1],inactive
same,Potency,[2],inactive
CCNC(=O)CCC/C=C\C[C@@H]1[C@@H](/C=C/C(O)CCc2ccccc2)[C@@H](O)C[C@@H]1O (stereo not given in full),Potency,[1],inactive
same,Potency,[2],inactive
OC[C@H]1O[C@@H](OC(CCCCc2ccc(O)cc2)CCc2ccc(O)cc2)[C@H](O[C@@H]2OC[C@](O)(CO)[C@H]2O)[C@@H](O)[C@@H]1O (stereo not given in full),Potency,[1],inactive
same,Potency,[2],inactive
CC(=O)OC[C@@]12[C@H](O)C[C@@H](C)[C@]3(C[C@@H](c4ccoc4)OC3=O)[C@H]1C[C@H](O)C[C@]21CO1,Potency,[1],inactive
same,Potency,[2],inactive
COC(=O)C[C@@H]1C(C(=O)O)=CO[C@@H](O[C@@H]2O[C@H](CO)[C@@H](O)[C@H](O)[C@H]2O)/C1=C\COC(=O)/C=C\c1ccccc1,Potency,[1],inactive
same,Potency,[2],inactive
CC(C)[C@@H](C)/C=C/[C@@H](C)[C@H]1CC[C@H]2C3=CC=C4C[C@@H](O)CC[C@]4(C)[C@H]3CC[C@]12C,Potency,[1],inactive
same,Potency,[2],inactive
O=C1[C@H](O[C@@H]2O[C@H](CO)[C@@H](O)[C@H](O)[C@H]2O)Oc2ccccc2N1O,Potency,[1],inactive
same,Potency,[2],inactive
C[C@@H]1O[C@@H](O[C@H]2[C@H](O[C@H]3CC[C@@]4(C)C(CC[C@]5(C)C4CC=C4C6CC(C)(C)CC[C@]6(C(=O)O[C@@H]6O[C@H](CO[C@@H]7O[C@H](CO)[C@@H](O[C@@H]8O[C@@H](C)[C@H](O)[C@@H](O)[C@H]8O)[C@H](O)[C@H]7O)[C@@H](O)[C@H](O)[C@H]6O)CC[C@]45C)[C@]3(C)CO)OC[C@H](O)[C@@H]2O)[C@H](O)[C@H](O)[C@H]1O (stereo not given in full),"activity change, negative = viability loss",[1],-5.7% [at 9.23 µM] (inactive)
same,"activity change, negative = cell killing",[2],-6.93% [at 9.23 µM] (inactive)
O=C(O)C[C@H]1CCC(=O)[C@@H]1C/C=C\CCOC1OC(CO)C(O)C(O)C1O (stereo not given in full),Potency,[1],inactive
same,Potency,[2],inactive
C=C1CC2C3(C)C(OC(C)=O)CC(=O)OC(C)(C)C3C(O)C(OC(C)=O)C2(C)C2C(=O)OC(C)C(=O)C12C (stereo not given),Potency,[1],inactive
same,Potency,[2],inactive
COc1cc(C)c(C(=O)O[C@H]2[C@@H](O)[C@H](n3ccc(=O)[nH]c3=O)O[C@@H]2CO)c(OC)c1,Potency,[1],inactive
same,Potency,[2],inactive
COc1c(C)c(OCC=C(C)C)cc2c1C(=O)NC2=O,Potency,[1],inactive
same,Potency,[2],inactive
O=C(c1ccc(NS(=O)(=O)c2cccc3cccnc23)cc1)N1CCN(CC2CC2)CC1,Potency,[1],inactive
same,Potency,[2],inactive
C=C(C(=O)O)[C@@H]1CC=C2CCC[C@H](C)[C@@]2(C)C1,Potency,[1],inactive
same,Potency,[2],inactive
CC(=O)OC1C=C(C(=O)O)C2(CO)CCC(C)C(C)(CCc3ccoc3)C2C1 (stereo not given),Potency,[1],inactive
same,Potency,[2],inactive
CC(C)(O)c1ccc2c(c1)C(O)CC1C(C)(C(=O)O)CCCC21C (stereo not given),Potency,[1],inactive
same,Potency,[2],inactive
CC(C)CC1NC(=O)C(C(C)c2ccccc2)NC(=O)C(C(C)C)NC(=O)C(C)NC(=O)CCCNC(=O)C(Cc2c[nH]c3ccccc23)NC(=O)C(C)NC1=O (stereo not drawn) (cyclo([GABA]AV[ξPhe(βξ-Me)]LAW); configuration not given here),Potency,[1],inactive
same,Potency,[2],inactive
CCCC(N[C@@H](C)C(=O)N1[C@H](C(=O)O)C[C@@H]2CCCC[C@@H]21)C(=O)OCC (stereo not given in full),Potency,[1],inactive
same,Potency,[2],inactive
CC12CC34C=CC(=O)C(C)(CCC(=O)O)C3C(CC1C4)O2 (stereo not given),Potency,[1],inactive
same,Potency,[2],inactive
CN1C(=O)c2ccccc2-n2c(nc3ccccc3c2=O)/C1=C/c1ccccc1,Potency,[1],inactive
same,Potency,[2],inactive
CCC1CC2C(C)=CC3CCCCC3C2(C)C2(OC(=O)C(C)(O)OC2=O)O1 (stereo not given),Potency,[1],inactive
same,Potency,[2],inactive
C=C1CC2(C(=O)O)CC1CCC2C1(C)CCCC2(C)C(=O)OC(O)C21 (stereo not given),Potency,[1],inactive
same,Potency,[2],inactive
CC1(C)CC[C@]2(C(=O)O)CC[C@]3(C)C(=CCC4[C@@]5(C)CCC(O[C@@H]6OC[C@H](O)[C@H](O)[C@H]6O[C@@H]6O[C@H](CO)[C@@H](O)[C@H](O)[C@H]6O)[C@@](C)(CO)C5CC[C@]43C)[C@@H]2C1 (stereo not given in full),Potency,[1],inactive
same,Potency,[2],inactive
CO[C@@H]1CC[C@H](OC[C@]2(COC(=O)c3ccc(C)[nH]3)[C@H](OC(C)=O)CC[C@@]3(C)[C@@H]4CC=C(C)[C@@H](C5=C(O)C(=O)OC5O)[C@]4(C)CC[C@@H]32)O[C@H]1C (stereo not given in full),Potency,[1],inactive
same,Potency,[2],inactive
CC1(C)C(=O)N2c3ccccc3[C@]3(CC(n4cnc5ccccc5c4=O)C(=O)O3)[C@H]2N1O (stereo not given in full),Potency,[1],inactive
same,Potency,[2],inactive
CC1(C)CCC[C@@]2(C)[C@H]1[C@H](O)C=C1COC(=O)[C@@]12O,Potency,[1],inactive
same,Potency,[2],inactive
CC(C)c1cc2c(c(O)c1O[C@@H]1O[C@H](CO)[C@@H](O)[C@H](O)[C@H]1O)CC1(O)CCC(O)C(C)(C)C1CC2 (stereo not given in full),Potency,[1],inactive
same,Potency,[2],inactive
CC(=O)OCC(=O)O[C@@H]1[C@H]2[C@@H](OC(=O)c3ccccc3)[C@@H](C)C[C@]2(O)[C@H](OC(C)=O)C2(C)[C@H]3CC(C)(C)C(=O)[C@@H]3CC1(OC(C)=O)[C@@H]2OC(C)=O (stereo not given in full),Potency,[1],inactive
same,Potency,[2],inactive
COc1cc(C(O)C(CO)Oc2ccc(CCCO[C@@H]3O[C@@H](C)[C@H](O)[C@@H](O)[C@H]3O)cc2OC)ccc1O (stereo not given in full),Potency,[1],inactive
same,Potency,[2],inactive
same,activity,[3],-72.8%
same,"activity change, negative = inhibition",[4],-3.44% [at 29.8 µM]
same,activity,[5],-3.89%
same,activity,[6],-4.24%
O=C(O)c1cc(O[C@@H]2O[C@H](CO[C@@H]3OC[C@@H](O)[C@H](O)[C@H]3O)[C@@H](O)[C@H](O)[C@H]2O)c2ccccc2c1O,Potency,[1],inactive
same,Potency,[2],inactive
CC(C)NC[C@H](O)COc1ccc(CCOCC2CC2)cc1,Potency,[1],inactive
same,Potency,[2],inactive
Cc1ccc2c(c1)C=Cc1cc(C)ccc1C2c1cn(Cc2ccc(C(=O)Nc3nn[nH]n3)o2)c(=O)[nH]c1=S,Potency,[1],inactive
same,Potency,[2],inactive
same,activity,[3],-11%
same,"activity change, negative = inhibition",[4],-0.0663%
same,activity,[5],-18.9%
same,activity,[6],-2.77%
C[C@@H]1O[C@@H](OC[C@H]2O[C@@H](OCCc3ccccc3)[C@H](O)[C@@H](O)[C@@H]2O)[C@H](O)[C@H](O)[C@H]1O,Potency,[1],inactive
same,Potency,[2],inactive
C=CC(C)(C)C1(CC2NC(=O)C3CCCN3C2=O)C(=O)Nc2cc3c(cc21)C=CC(C)(C)O3 (stereo not given),Potency,[1],inactive
same,Potency,[2],inactive
COC(=O)C1=CO[C@@H](O[C@@H]2O[C@H](COC(=O)/C=C/c3cc(OC)c(O)c(OC)c3)[C@@H](O)[C@H](O)[C@H]2O)[C@@H]2C(CO)=CC[C@H]12,Potency,[1],inactive
same,Potency,[2],inactive
same,activity,[3],-58.2%
same,"activity change, negative = inhibition",[4],-6.4% [at 19.1 µM]
same,activity,[5],-2.91%
same,activity,[6],-3.37%
COc1cc(C2Oc3c(OC)cc(CCCO[C@@H]4O[C@H](CO)[C@@H](O)[C@H](O)[C@H]4O)cc3C2CO)ccc1O (stereo not given in full),Potency,[1],inactive
same,Potency,[2],inactive
same,activity,[3],-72%
same,"activity change, negative = inhibition",[4],2.87% [at 29.8 µM]
same,activity,[5],0%
same,activity,[6],4.57%
CC(C)C(=O)O[C@@H]1[C@@H](O)[C@@H](O[C@H]2O[C@H](CO)[C@@H](O)[C@H](O)[C@H]2O)O[C@H](CO)[C@H]1O,Potency,[1],inactive
same,Potency,[2],inactive
CC1=CC(=O)CC(C)(C)C1(O)CCC(C)O (stereo not given),Potency,[1],inactive
same,Potency,[2],inactive
same,activity,[3],-75.7%
same,"activity change, negative = inhibition",[4],2.94%
same,activity,[5],0%
same,activity,[6],4.65%
CC1(C)CC[C@]2(C(=O)O[C@@H]3O[C@H](CO)[C@@H](O)[C@H](O)[C@H]3O)CC[C@]3(C)C(=CCC4[C@@]5(C)C[C@@H](O)[C@H](O)C(CO)(CO)C5CC[C@]43C)C2[C@@H]1O (stereo not given in full),Potency,[1],inactive
same,Potency,[2],inactive
same,activity,[3],-77.5%
same,"activity change, negative = inhibition",[4],0% [at 19.1 µM]
same,activity,[5],0%
same,activity,[6],4.05%
CC1=CC(=O)CC(C)(C)C1CCC(C)OC1OC(COC(=O)c2cc(O)c(O)c(O)c2)C(O)C(O)C1O (stereo not given),Potency,[1],inactive
same,Potency,[2],inactive
same,activity,[3],-58.9%
same,"activity change, negative = inhibition",[4],0% [at 29.8 µM]
same,activity,[5],2.37%
same,activity,[6],0%
